Assay results from PubChem BioAssay (NCI).
This is part of a sample that, as a whole, favours compounds with a hit. Of some 83,000 tested, about 20% had one in any assay.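 How to read the values: 0–100, growth inhibition (40 = 60% inhibited); 0, no net growth; -100 to 0, cell death (-40 = 40% of starting cells died; -100 = all dead).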 Active and inactive are the calls of the source. The calls were made as follows: active = growth percent below 10; inactive = the rest.

Each molecule was assayed on HL-60(TB) leukemia (assay: NCI-60 one-dose screen, 48 h (100 = growth as untreated, 0 = no growth, -100 = all killed)). Details: 10 µM unless noted.
For `CCCn1c(=O)[nH]c(N)c([C@H]2c3ccccc3Oc3[nH]c(=O)n(CCC)c(=O)c32)c1=O`, the growth was 32.9% (inactive). `C=C1C(=O)O[C@H]2[C@H]1CC/C(COC(=O)/C=C\C(=O)NCc1ccc(Cn3c(=O)sn(-c4ccc(OC)cc4)c3=O)cc1)=C\CC[C@@]1(C)O[C@@H]21` was tested, and the growth was -35.8% (active). `Cc1ccnc2c1ccc1c(C)ccnc12` was tested, and the growth was -5.64% (active). For `Fc1ccc(C2CC(c3cccc(Nc4ccncc4)c3)=NN2c2ccc(Cl)cc2)cc1` (configuration not stated), the growth was 17.2% (inactive). In the case of `O=C(C[C@@]1(O)C(=O)Nc2c(Cl)ccc(Cl)c21)c1ccc(C2CC2)cc1`, the growth is reported as -17.8% (active). For `Nc1nc(Cn2c(-c3nonc3N)nc3ccccc32)nc(N2CCCCC2)n1`, the growth was 82.2% (inactive). `COc1ccc(-c2nn(-c3cccc(NC(=O)Nc4cccc(C(F)(F)F)c4)c3)cc2-c2ccncc2)cc1Cl` was tested, and the growth was 3.19% (active). For `COc1ccc(NC(=O)c2sc3nc(C)c(C(=O)c4ccc(OC)cc4)cc3c2N)cc1`, the growth was 6.31% (active). In the case of `COc1cc2nc(Cl)nc(Nc3cccc(C(=O)/C=C/c4ccc(F)cc4)c3)c2cc1OC`, the growth is reported as 62.1% (inactive). With `O=C(c1nc2ccccc2[nH]1)C1C(c2ccc(Cl)cc2)C2CC3CCCC[C@H]3N2[C@@]12C(=O)Nc1cc(Cl)ccc12` (some centres not stated) the growth was 23.8% (inactive). In the case of `O=C(O)CCCN1C(=O)CSC1=S`, the growth is reported as 103% (inactive). With `Brc1c[n+](Cc2ccc3ccccc3c2)cn1Cc1ccc2ccccc2c1` the growth was -47.5% (active). `COc1cc2nn(-c3ccccc3N)nc2cc1OC` was tested, and the growth was 102% (inactive). For `Cc1cc(N)c2cc(NC(=O)/C=C\c3ccccc3Cl)ccc2n1`, the growth was -29.3% (active). `COC(=O)c1nc(-c2ccc(C)cc2)oc1N1CCOCC1` was tested, and the growth was 93.7% (inactive). For `C[C@@H]1CC2C3CCC4=CC(=O)C=C[C@]4(C)[C@@]3(Cl)[C@@H](O)C[C@]2(C)[C@@]1(OC(=O)c1ccco1)C(=O)CCl` (some centres not stated), the growth was 78.2% (inactive). For `CSc1nc2c(c(=O)[nH]1)C1(C(=O)Nc3ccccc31)c1c(nc(SC)[nH]c1=O)N2`, the growth was 107% (inactive). With `COc1ccc2sc3c(NCCCNCCO)nc4ccccc4c3c(=O)c2c1` the growth was 36.5% (inactive). In the case of `Cc1ccc(S(=O)(=O)c2c(COC(=O)c3cccc(C)c3)c(-c3ccccc3)nn2C)cc1`, the growth is reported as 30.2% (inactive). In the case of `Nc1nc2c(ncn2C2OC3COP(=O)(O)OC4C(COP(=O)(O)OC2C3O)OC(n2cnc3c(N)ncnc32)C4O)c(=O)[nH]1` (configuration not stated), the growth is reported as 103% (inactive). In the case of `O=COCCCc1ccccc1`, the growth is reported as 106% (inactive). In the case of `O=c1ccccc(-c2ccc(Br)cc2)c1O`, the growth is reported as -35.9% (active). For `Cc1cc(=O)n(C(=O)Nc2ccccc2Cl)c2cc(O)ccc12`, the growth was 107% (inactive). `ClCC1(Cn2cnc3c(Cl)nc(Cl)nc32)COC1` was tested, and the growth was 91.6% (inactive). `C/C(=N\Nc1nc2ccccc2s1)c1ccncn1` was tested, and the growth was -19.9% (active). With `O=c1c2c3c(sc2nc(N/N=C/c2ccc(Br)cc2)n1Cc1ccccc1)CCCC3` the growth was 71.2% (inactive). In the case of `N/C(=N\O)c1ccncc1`, the growth is reported as 102% (inactive). In the case of `C=C1C(=O)O[C@H]2[C@H]1CC/C(COC(=O)NCc1ccc(Cn3c(=O)sn(CCCCC)c3=O)cc1)=C\CC[C@@]1(C)O[C@@H]21`, the growth is reported as -40.4% (active). `O=C1Nc2ccccc2/C1=N/N=C/c1ccsc1` was tested, and the growth was 99.4% (inactive). With `N=C(N)c1ccc(-c2ccc(-c3ccc(Cl)c(Cl)c3)o2)nc1` the growth was 15.1% (inactive). In the case of `NC(=O)c1cc(I)ccc1NC(=O)COc1ccccc1`, the growth is reported as -20.5% (active). In the case of `O=C1/C(=C/c2ccc([N+](=O)[O-])o2)Oc2ccc(Cl)cc21`, the growth is reported as -21.3% (active). For `CCC(C)NCC(=O)O` (configuration not stated), the growth was 100% (inactive). With `CC[C@@H]1OC(=O)[C@H](C)[C@@H](O[C@H]2C[C@@](C)(OC)[C@@H](O)[C@H](C)O2)[C@H](C)[C@@H](O[C@@H]2O[C@H](C)C[C@H](N(C)C)[C@H]2O)[C@](C)(O)C[C@@H](C)[C@@H]2N[C@@H](COCCOC)O[C@H]([C@H]2C)[C@]1(C)O` the growth was 94.2% (inactive). For `COc1cc(C(=O)/C=C/c2ccc(N3CCN(C)CC3)cc2)cc(OC)c1OC`, the growth was 98.2% (inactive). With `CCNCCCCNCCCCNCCCCNCCCCNCC` the growth was 127% (inactive). For `COc1cc(/C=C2\CN(S(=O)(=O)c3ccc(C)cc3)C/C(=C\c3cc(CN4CCCCC4)c(O)c(OC)c3)C2=O)cc(CN2CCCCC2)c1O`, the growth was -37.2% (active).
